From PubChem BioAssay (EPA / NIEHS) come the findings set out here.

Results filed as inconclusive are left out. The source made the active and inactive calls. How the source made its calls: active means hit-call score of the fitted dose curve at least 0.9, where 1 is the maximum; inconclusive means response in the unintended direction; inactive means score below 0.9.

Read-out in this assay: glucuronosyltransferase (UGT1A1), UGT1A1 (gene 54658)
Briefly: CLD_UGT1A1_6hr: CellzDirect (CLD) Gene Expression Assay for glucuronosyltransferase (UGT1A1) at 6 hours (AID 2283672). As for the experimental part: CLD_6hr is a cell-based, multiplexed-readout assay that uses hepatocyte, a human liver primary cell, with measurements taken at 6 hours after chemical dosing in a 96-well plate.CLD_UGT1A1_6hr is one of 16 assay component(s) measured or calculated from the CLD_6hr assay. It is designed to make measurements of mRNA induction, a form of inducible reporter, as detected with chemiluminescence signals by Quantitative Nuclease Protection Assay (qNPA) technology.Data from the assay component CLD_UGT1A1_6hr was analyzed at the endpoint, CLD_UGT1A1_6hr, in the positive analysis fitting direction relative to DMSO as the negative control and baseline of activity. Using a type of inducible reporter, gain-of-signal activity can be used to understand changes in the reporter gene as they relate to the gene UGT1A1. Furthermore, this assay endpoint can be referred to as a primary readout. To generalize the intended target to other relatable targets, this assay endpoint is annotated to the transferase intended target family, where subfamily is glucuronosyltransferase.
Human hepatocyte cultures were treated daily for two consecutive days with fresh dosing solutions containing appropriate concentrations of the 320 ToxCast chemicals (chemical identities were blinded to CellzDirect and other ToxCast collaborators), vehicle control (0.2% DMSO), and positive control inducers as summarized in Table 1. Due to the large number of treatment groups and chemicals examined, the ToxCast chemicals were divided into two groups (spanning two independent cultures of hepatocytes from separate donor preparations (Hu778: ToxCast plates 1 and 2; Hu776: ToxCast plates 3 and 4). Each preparation of human hepatocyte cultures was treated with respective vehicle control, medium only control, set of six positive controls/reference chemicals for the five hepatic receptor pathways, and a subset of eight of the ToxCast chemicals (indoxacarb, pyrithiobac-sodium, norflurazon, cyhalofop-butyl, methomyl, thiram, acetochlor, and propiconazole). These replicate data, coupled with internal replicates designed within the blinded ToxCast chemical library, provided additional data to evaluate interindividual differences between hepatocyte preparations and their potential impact on chemical profiles.Cell morphology and integrity were evaluated using phase-contrast microscopy as an indicator of hepatocyte cell health (Tyson & Green, 1987). Cultures for each treatment group (i.e., media, vehicle [0.2% DMSO], positive control inducers [multiple concentrations], and the ToxCast chemicals [multiple concentrations]) were observed and cell morphology was assessed relative to vehicle control cultures at each harvest time point (0, 6, 24, or 48 h). […] Images were evaluated at the conclusion of the study to assess changes in cell integrity and account for the effects of chemical exposure on uncharacteristic changes in concentration-dependent gene expression profiles. The results from these determinations of apparent cytotoxicity were annotated (yes/no) alongside the corresponding qNPA data for reference.At the conclusion of each treatment period, hepatocyte cultures (96-well) were washed with 1 volume of HBSS, lysed by addition of 25 ul ArrayPlate lysis buffer (HTG, Tucson, AZ), and 70 ul/well of Denaturation Oil, denatured by incubation at 95C for 10 min, and frozen at approximately -70C until analysis by nuclease protection assay (qNPA) (Roberts et al., 2007). For qNPA analysis, cell lysates were thawed at 50C for approximately 30 min, qNPA probes were added, and samples were incubated at 95C for 10 min to begin the detection process by denaturing the target RNA, dissociating the duplexes and secondary structure hybridization. At the conclusion of the hybridization period, S1 nuclease reagent was added to each sample to digest all nonprotected nucleotides at 50C for 60-90 min. […]
Turning to `CCCCC(CC)COC(=O)c1ccccc1C(=O)OCC(CC)CCCC` (stereo not given), the compound was classed as inactive. Turning to `COc1cnc(OC)n2nc(NS(=O)(=O)c3c(OCC(F)F)cccc3C(F)(F)F)nc12`, the compound was classed as inactive. In the case of `CO/C=C(/C(=O)OC)c1ccccc1Oc1cc(Oc2ccccc2C#N)ncn1`, the compound was classed as inactive. Next, `C=CCC1=C(C)[C@@H](OC(=O)[C@@H]2[C@@H](C=C(C)C)C2(C)C)CC1=O`: “inactive”; `COc1nc(C)nc(NC(=O)NS(=O)(=O)c2ccccc2CCC(F)(F)F)n1`: “inactive”; `COc1nc(C)nc(NC(=O)NS(=O)(=O)c2ccccc2Cl)n1`: “inactive”. With `N#CC(CCc1ccc(Cl)cc1)(Cn1cncn1)c1ccccc1` (stereo not given) the entry was “inactive”; with `CC1=C(C(=O)Nc2ccccc2)SCCO1`, “inactive”. As for `CCOP(=S)(OCC)SCn1c(=O)oc2cc(Cl)ccc21`, the compound was called inactive. For the compound `CCCCOC(=O)c1ccccc1C(=O)OCCCC`, the call was inactive. For `COC(=O)C=C(C)OP(=O)(OC)OC`, the compound was called inactive.

In the case of `CCCCNC(=O)OCC#CI`, the compound was called inactive. Next, `CNC(=O)ON=CC(C)(C)SC`: “inactive”; `CCc1nn(C)c(C(=O)NCc2ccc(C(C)(C)C)cc2)c1Cl`: “inactive”. With `CNC(=S)S` the entry was “inactive”; with `COc1nc(NC(C)C)nc(NC(C)C)n1`, “inactive”; with `CC1COC(Cn2cncn2)(c2ccc(Oc3ccc(Cl)cc3)cc2Cl)O1` (stereo not given), “inactive”.

Take `CCCC1COC(Cn2cncn2)(c2ccc(Cl)cc2Cl)O1` (stereo not given): the compound was classed as inactive. Take `COC(=O)C(C)Oc1ccc(Oc2ccc(Cl)cc2Cl)cc1` (stereo not given): the outcome was inactive.

Regarding `CCCN(CCC)c1c([N+](=O)[O-])cc(S(N)(=O)=O)cc1[N+](=O)[O-]`, the outcome was inactive. Regarding `C#CCOS(=O)OC1CCCCC1Oc1ccc(C(C)(C)C)cc1` (stereo not given), the call was inactive. On to `CCOC(=O)CC(SP(=S)(OC)OC)C(=O)OCC` (stereo not given), for which the compound was called inactive. Regarding `O=C(O)COc1nc(Cl)c(Cl)cc1Cl`, the compound was called inactive. Next, `Cc1cc(Cl)ccc1OCC(=O)O`: “inactive”; `C=CC1(C)OC(=O)N(c2cc(Cl)cc(Cl)c2)C1=O` (stereo not given): “inactive”; `COC(=O)c1ccccc1C(=O)OC`: “inactive”. Next, `Cc1c(F)c(F)c(COC(=O)C2C(/C=C(\Cl)C(F)(F)F)C2(C)C)c(F)c1F` (stereo not given): “inactive”; `CC(Oc1ccc(Cl)cc1Cl)C(=O)O` (stereo not given): “inactive”. With `COP(=S)(OC)Oc1nc(Cl)c(Cl)cc1Cl` the entry was “inactive”. With `O=C(O)c1nc(Cl)ccc1Cl`, the result was inactive. With `N#Cc1nn(-c2c(Cl)cc(C(F)(F)F)cc2Cl)c(N)c1S(=O)C(F)(F)F` (stereo not given) the entry was “inactive”; with `CCNc1nc(Cl)nc(NCC)n1`, “inactive”; with `CC(C)C1(C)N=C(c2nc3ccccc3cc2C(=O)O)NC1=O` (stereo not given), “inactive”. For `CCOc1cc(Oc2ccc(C(F)(F)F)cc2Cl)ccc1[N+](=O)[O-]`, the compound was called inactive. Next, `O=C(Nc1ccccc1)Nc1ccnc(Cl)c1`: “inactive”; `Fc1ccc(Oc2ccnc3cc(Cl)cc(Cl)c23)cc1`: “inactive”; `Oc1ccccc1-c1ccccc1`: “inactive”. Consider `CCON=C(CC)C1=C(O)CC(c2c(C)cc(C)cc2C)CC1=O` (stereo not given), for which the compound was classed as inactive. Take `CCOC(=O)C(Cl)Cc1cc(-n2nc(C)n(C(F)F)c2=O)c(F)cc1Cl` (stereo not given): the result was inactive. `OC(c1ccc(Cl)cc1)(c1cncnc1)c1ccccc1Cl` (stereo not given): the outcome was inactive.
